PubChem BioAssay (Tox21)
Records with an inconclusive call do not appear. Where a call stands in place of a potency, no number is given. Calls of active or inactive are those of the source. Calls follow the shape of the dose curve; as a rule, active = well fitted cell-killing curve with a large enough effect in the repeat runs; inconclusive = weak or mixed curves, or effect the other way; inactive = flat fitted curve, though single readings scatter.

Experiment: cAMP Responsive Elements (CRE) small molecule agonists, cell-based qHTS assay: qHTS cell viability counter screen (AID 2060914); also: nearly all actives have a fitted effect of over 50% in size
Settings: CRE-bla HEK293T viability, CellTiter-Glo luminescence, 5 h; series mostly up to 92.4 µM
How it was run: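 Cytotoxicity counter screen multiplexed with the CRE-bla reporter assay in HEK 293T cells: 3 h compound exposure at 37 °C, followed by CellTiter-Glo luminescence measured in the same wells.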
Potency is read from the fitted curve at half-maximal effect.

Row | Compound | activity change, negative = cytotoxicity | Potency
1 | Cc1cccn2c(=O)c(-c3nnn[nH]3)cnc12 | -13.9% [at 18.9 µM] (inactive) | –
2 | O=C(Nc1cccc(C(F)(F)F)c1)c1cc(Br)cc(Br)c1O | – | 27.3 µM (active)
3 | CCc1ccc(O)c(C(C)(C)C)c1 | – | inactive
4 | O=c1[nH]cccc1O | – | inactive
5 | C[C@]12CC[C@H]3C(=CCc4cc(O)ccc43)[C@@H]1CCC2=O | – | inactive
6 | CC1(C)C(=O)NC(=O)N1CO | – | inactive
7 | CC(C)(C)CC(C)(C)c1ccc(O)c(Cc2ccc(Cl)cc2Cl)c1 | – | 13.3 µM (active)
8 | CCCCCC(=O)O[C@]1(C(C)=O)CC[C@H]2[C@@H]3CCC4=CC(=O)CC[C@]4(C)[C@H]3CC[C@@]21C | – | inactive
9 | c1ccc2c(c1)c1cccc3ccc4cccc2c4c31 | – | inactive
10 | NNC(=O)CP(=O)(c1ccccc1)c1ccccc1 | – | inactive
11 | C[N+]12CCC(CC1)C(OC(=O)C(O)(c1ccccc1)c1ccccc1)C2 (stereo not given) | – | inactive
12 | CC(C)(O)C#CC(C)(C)O | – | inactive
13 | CCCCCCCC/C=C/C(=O)O | – | inactive
14 | NS(=O)(=O)c1ccc(C(=O)O)cc1 | – | inactive
15 | OCCN1CCN(CCCN2c3ccccc3Sc3ccc(C(F)(F)F)cc32)CC1 | – | inactive
16 | Cc1cccc(Nc2ccccc2)c1 | – | inactive
17 | CC1C2CC(CC2C2CCCC(O)C2)C1(C)C (stereo not given) | – | inactive
18 | CCCCCCCCCCCCO | – | inactive
19 | O=C1OC(O)C(C(Cl)Cl)=C1Cl (stereo not given) | – | inactive
20 | C=C(C)CC(C)(C)C | – | inactive

Row | Compound | activity change, negative = cytotoxicity | Potency
21 | CCCCC(CC)COC(=O)CS (stereo not given) | – | inactive
22 | CC1c2ccccc2CN1NC(=O)c1ccc(Cl)c(S(N)(=O)=O)c1 (stereo not given) | – | inactive
23 | O=c1[nH]cnc2ccccc12 | – | inactive
24 | CCOC(C)=O | – | 24.5 µM (active)
25 | Cc1nccn1-c1ccc(Sc2cccc(C3(C(N)=O)CCOCC3)c2)cc1 | – | inactive
26 | CC/C=C1/OC(=O)c2ccccc21 | – | inactive
27 | NCc1ccccc1 | – | inactive
28 | Cc1c(NC(=O)c2cccnc2)c(=O)n(-c2ccccc2)n1C | – | inactive
29 | CCCCC(CC)COC(=O)c1ccc(O)cc1 (stereo not given) | – | inactive
30 | C=CC(C)(CCC=C(C)C)OC=O (stereo not given) | – | inactive
31 | CCCCOC(=O)CO | – | inactive
32 | CC(=O)[C@]1(O)Cc2c(O)c3c(c(O)c2[C@@H](O[C@H]2C[C@H](N)[C@H](O)[C@H](C)O2)C1)C(=O)c1ccccc1C3=O | – | inactive
33 | ClC(Cl)Cl | – | inactive
34 | O=C1OC2(c3cc(Br)c(O)c(Br)c3Oc3c2cc(Br)c(O)c3Br)c2c(Cl)c(Cl)c(Cl)c(Cl)c21 | – | inactive
35 | O=C1OC(CN2CCOCC2)CN1/N=C/c1ccc([N+](=O)[O-])o1 (stereo not given) | – | inactive
36 | CC(C)(C)c1ccc(N)cc1 | – | inactive
37 | Cc1ccc(Nc2c(F)cccc2Cl)c(CC(=O)O)c1 | – | inactive
38 | CN(C)CC/C=C1\c2ccccc2Sc2ccc(Cl)cc21 | – | inactive
39 | c1ccc(C[n+]2cccc3ccccc32)cc1 | – | inactive
40 | CO[Si](C)(OC)c1ccccc1 | – | inactive
